High-throughput results as filed in PubChem BioAssay.
Shown are actives, neighbours in structure and some others; about 2.1% of the full set was active somewhere.
Mito fusion yeast: mitochondrial division inhibition or fusion activation; S. cerevisiae fusion-defective mutant growth rescue, CellTiterGlo 48 h; Potency, µM (titrated, usually from 46.1 µM), without a hit: at the highest dose growth rescue (activation), most hits filed as activators; 0.23% of 320,000 active; AID 485298; note: potency is the fitted concentration of half-maximal effect; % of control where 0% means no effect; nearly all actives have a fitted effect of over 45% in size
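S. cerevisiae fusion-defective temperature-sensitive mutants (e.g. fzo1-1, mgm1-5) grown 48 h at 37C in YPEG (ethanol/glycerol non-fermentable) medium with 23 nl compound per well; growth rescue read as CellTiterGlo luminescence.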
uPA generation: cell surface uPA generation inhibition; 0.31% of 330,000 active; Potency, µM (doses to about 38.3 µM), for the others: at the highest dose activity change, negative = inhibition, usual class: inhibitors; cell surface uPA generation assay, qHTS; active = well fitted inhibition curve with a large enough effect; inconclusive = small, poorly fitted or top-dose-only effect; inactive = no such curve, though single readings can be large or run the other way; tested in mouse RAW 264.7 cells; note: potency is the fitted concentration of half-maximal effect; % is set by controls: 0 for no effect and ±100 for the full control effect; nearly all actives have a fitted effect of over 55% in size
Giardia kill: Giardia lamblia killing. Giardia lamblia trophozoite viability. 0.15% of 340,000 active. AID 540267. activity change, % at 7.66 µM, hits read low; in the data active = activity change below about -80%; inconclusive = between about -30% and that limit;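 note: parasites exposed to compound for two days anaerobically before the ATP read; % is set by controls: 0 for no effect and ±100 for the full control effect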
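Giardia lamblia trophozoites (100 cells/well) were incubated with compounds for 48 h at 37 deg C under anaerobic conditions. Viability was read as ATP content by one-step luminescence after 15-30 min at room temperature.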
p53 reactivator: restores transcriptional activity of mutant p53. H1299 p53-A138V BP100-luciferase reporter, luminescence, 24 h. Potency, µM (titrated, usually from 92.2 µM), for the others: at the top dose activity change, positive = activation, actives largely listed as activators. 0.063% of 320,000 active; note: potency is the fitted concentration of half-maximal effect; % of control where 0% means no effect; nearly all actives have a fitted effect of over 45% in size
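H1299 (p53-null), stable ts p53-A138V + BP100-Luc; 1000 cells/well, Opti-MEM/10% FBS; cpd 4 pt, 1:5; 24 h, 37 deg C, 5% CO2; detection reagent 10 min RT; luminescence.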
ClpP mod: qHTS Assay for Activators of ClpP; 1.9% of 340,000 active; purified B. subtilis ClpP, FRET peptide cleavage, 20 min; Potency, µM (top dose mostly 57.5 µM), for the others: at the highest dose activity change, negative = active; active = well fitted falling curve with a large enough effect; inconclusive = small, poorly fitted or top-dose-only effect; inactive = no such curve, though single readings can be large or run the other way; note: potency is the fitted concentration of half-maximal effect; the source files actives as falling curves though it sought activators and does not explain the sign; nearly all actives have a fitted effect of over 65% in size
Target sequence (P80244 whole entry, looked up): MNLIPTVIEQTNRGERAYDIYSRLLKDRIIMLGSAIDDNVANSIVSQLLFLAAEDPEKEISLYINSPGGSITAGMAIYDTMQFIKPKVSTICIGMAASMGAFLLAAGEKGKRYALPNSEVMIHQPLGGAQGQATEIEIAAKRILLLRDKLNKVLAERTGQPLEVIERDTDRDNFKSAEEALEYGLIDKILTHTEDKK
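ClpP 10 microg/mL final, pH 8 Tris/KCl buffer with BSA, glycerol, Tween-20; compound pinned in; FRET-FV substrate; RT 20 min; Ex320/Em430; ΔFRET vs ADEP 5.8 microM, DMSO, no enzyme.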
B2AR arrestin: agonists driving beta-arrestin recruitment to human beta2-adrenergic receptor | P07550 | beta-arrestin recruitment to beta2AR, cell-based reporter | Potency, µM (doses to about 46.1 µM), for the others: at the highest dose activation, hits mostly activators | 0.02% of 330,000 active;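 note: potency is the fitted concentration of half-maximal effect; 0% = DMSO controls and full agonism = EC100 isoproterenol or metaproterenol; nearly all actives have a fitted effect of over 65% in size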
Starred values were filed as active, the others as inactive; ? = inconclusive; . = not tested or not shown; ! = a repeat was not active. Unless noted, calls come from the whole dose curve; as a rule, active = well fitted curve in the direction sought with a large enough effect; inconclusive = small, poorly fitted or top-dose-only effect, or another doubt; inactive = no such curve, though single readings can be large; an effect the other way counts as inactive or inconclusive.

SMILES | Mito fusion yeast | uPA generation | Giardia kill | p53 reactivator | ClpP mod | B2AR arrestin
COCc1ccc(-c2c(-c3ccsc3)oc(=O)c3cc(OC)c(OC)cc23)cc1 | . | 3.4% | -28.1 | ? | 31.6µM* | 0.2%
Cc1ccc(CSc2ncnc3c2cnn3-c2ccccc2)cc1 | -0.1% | -1.2% | 0.7 | 5.2% | 25.1µM* | -0.6%
CC(C)CCOC(=O)C[N+](C)(C)CCOC1CC2CCC1(C)C2(C)C (centres undefined) | 29.0% | 10µM* | 10.5 | 1.0% | 0.6% | -0.3%
CCOC(=O)NC1(C(F)(F)F)NC(=O)N(c2ccc(F)cc2)C1=O (centres undefined) | -4.7% | 3.6% | 3.2 | -1.8% | 35.5µM* | -1.4%
CCCCCC(C(=O)O)C(C)CC(=O)NC1CCCCC1 (centres undefined) | -7.1% | -3.1% | 3.6 | -13.5% | 12.6µM* | -0.4%
CCOC(=O)COc1c(C(=O)OC)sc2ncccc12 | -9.0% | 1.3% | -2.3 | 2.1% | 25.1µM* | -0.2%
N#Cc1c(-c2ccccc2)cc(-c2ccccc2)nc1SCC(O)CS(=O)(=O)Cc1ccc(Cl)cc1 (centres undefined) | . | . | . | . | 10µM* | .
CCc1ccc(-c2cc(C(=O)N/N=C/c3c[nH]c4ccccc34)[nH]n2)cc1 | 5.5% | -17.5% | -1.9 | -4.3% | -28.7% | -0.1%
CC(C)c1nc2sc3c(=O)[nH]c(=S)[nH]c3c2c2c1CCCC2 | 21.5% | 1.9% | -4.2 | 1.6% | . | -0.4%
COc1cc(/C=C(\C#N)C(=O)c2ccc(O)c(O)c2)cc(I)c1O | 23.1µM*! | ? | 2.5 | 3.0% | -2.5% | -0.6%
Cc1cccc(-c2cc3nc4c(c(NCc5ccco5)n3n2)CCCC4)c1 | -11.1% | -5.1% | 10.4 | ? | 28.2µM* | 0.6%
N=C1S/C(=C\c2ccco2)C(=O)N1c1ccc2c(c1)OCO2 | 0.6% | -7.7% | -20.6 | 3.4% | . | 0.4%
CC(=O)N1CCC(N(Cc2ccc(C)o2)C(=O)Nc2cccc(C(F)(F)F)c2)CC1 | . | . | . | . | 0.5% | .
O=c1c(S(=O)(=O)c2ccccc2)cn(Cc2ccccc2)c2cc(N3CCCC3)c(F)cc12 | . | . | . | . | -4.7% | .
CCCCN(C(=O)C(C)Oc1ccc(Br)cc1)c1c(N)n(Cc2ccccc2)c(=O)[nH]c1=O (centres undefined) | 1.2% | -2.3% | -8.2 | 2.6% | 28.2µM* | 0.2%
CC1CCCCN1C(=O)Cn1c(=O)n(-c2ccc(Cl)cc2)c(=O)c2c3c(sc21)CCC3 (centres undefined) | . | . | . | . | 0.7% | .
Cc1cc(C)cc(OCC(=O)Nc2cccc(-c3nc4ccccc4[nH]3)c2)c1 | . | . | . | . | 4.3% | .
CC(=O)N1N=C(c2cccc(NS(=O)(=O)c3ccc(C)cc3)c2)CC1c1ccco1 (centres undefined) | 2.0% | -1.4% | 4.9 | -2.7% | -8.9% | -0.5%
CCCNC(=O)c1ccccc1NC(=O)Nc1ccccc1C | 0.3% | 2.6% | 0.6 | -10.5% | -10.5% | -0.1%
Cc1ccc2c(c1)N(CCC(=O)NC(C)C)C(=O)CO2 | 0.0% | 1.2% | -2.7 | 1.3% | 28.2µM* | 0.1%
CCc1cccc2sc(N3CCN(C(=O)c4ccc([N+](=O)[O-])o4)CC3)nc12 | ? | 7.94µM* | ? | -4.4% | 0.4% | -0.2%
CC(CCc1ccccc1)NC(=O)/C=C/c1ccc(F)cc1 (centres undefined) | 11.2µM* | . | . | 0.5% | . | -0.3%
Cc1cccc(N=C/C(C(=O)C(F)(F)F)=C(\O)c2ccco2)c1 | 0.3% | 0.1% | -12.0 | 5.7% | -8.0% | -0.9%
CCOc1cc(C2NN=C(c3ccccc3)S2)ccc1OCc1ccc(F)cc1 (centres undefined) | 2.4% | 1.7% | -26.0 | ? | 14.1µM* | 0.7%
CCOC1=C2[C@@H](CN(S(=O)(=O)c3ccc(C)cc3)[C@H]2c2cccc3ccccc23)[C@H]2C(=O)N(C3CCCCC3)C(=O)[C@H]2C1 | . | . | . | . | -7.7% | .
CC(C)c1ccc([C@@H]2O[C@H](CCc3ccccc3)CC3=C2C(=O)OC(C)(C)O3)cc1 | . | . | . | . | -1.6% | .
CCOc1ccc(N(C(=O)CNC(=O)c2ccco2)C(C(=O)NC2CCCC2)c2cccnc2)cc1 (centres undefined) | -0.4% | 0.0% | 14.0 | 2.5% | . | 0.2%
